From PubChem BioAssay (NCI)
The panel holds about 79,000 compounds, 15% with a hit somewhere; the sample as a whole holds those more often. Active and inactive are the calls of the source. Cut-off read from the data, not from the text of the source: active = growth inhibition above about 70%; inactive = the rest.

Columns and labels:
[1] = NCI Yeast Anticancer Drug Screen. Data for the mec2-1 strain (AID 157); conditions: S. cerevisiae mec2-1 strain, at 100.0 µM, hits give high values
Procedure, shortened: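 Cells of the genetically defined mec2-1 yeast strain are incubated with test compound. Inhibition of growth is calculated against vehicle-treated controls.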

[2] = NCI Yeast Anticancer Drug Screen. Data for the rad14 strain (AID 159);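 note: 0% = growth of vehicle-treated control cultures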; conditions: S. cerevisiae rad14 strain growth inhibition, hits give high values
Procedure, shortened: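 Growth inhibition vs vehicle controls; genetically altered yeast strain (DNA damage repair defect) treated with test compounds.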

[3] = NCI Yeast Anticancer Drug Screen. Data for the sgs1 mgt1 strain (AID 161);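 note: 0% = growth of cultures given vehicle only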; conditions: S. cerevisiae sgs1 mgt1 strain, hits give high values
Procedure, shortened: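 Genetically altered yeast, compound exposure, growth inhibition relative to vehicle.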

[4] = NCI Yeast Anticancer Drug Screen. Data for the cln2 rad14 strain (AID 165);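 note: 0% = growth equal to vehicle treated cultures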; conditions: S. cerevisiae cln2 rad14 strain, hits give high values
Procedure, shortened: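 The screen exposed genetically defined yeast (cln2 rad14) to test compounds and scored growth inhibition relative to vehicle-treated controls.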

[5] = NCI Yeast Anticancer Drug Screen. Data for the bub3 strain (AID 167); conditions: S. cerevisiae bub3 mutant strain, hits give high values
Procedure, shortened: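 Readout: yeast growth inhibition, expressed relative to vehicle-only wells. The test organism is a mutant strain from a panel with lesions in DNA repair or checkpoint genes.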

[6] = NCI Yeast Anticancer Drug Screen. Data for the wt2 strain (AID 169);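 note: 0% = growth of vehicle-treated yeast cultures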; conditions: S. cerevisiae wt2 strain growth inhibition, hits give high values
Procedure, shortened: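 Steps: yeast strain treated with compound; growth recorded; inhibition calculated relative to cultures given vehicle alone.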

[7] = NCI Yeast Anticancer Drug Screen. Data for the mlh1 strain (AID 171);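 note: 0% = growth of vehicle-treated control cultures of the same strain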; conditions: S. cerevisiae mlh1 strain growth inhibition, hits give high values
Procedure, shortened: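 Yeast screen: mutant strain plus compound, growth scored against vehicle control wells.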

[8] = NCI Yeast Anticancer Drug Screen. Data for the mlh1 rad18 strain (AID 175); conditions: S. cerevisiae mlh1 rad18 strain growth inhibition, hits give high values
Procedure, shortened: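 Compound-treated yeast growth, normalised to vehicle controls. Strain bears defined DNA repair mutations.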

[9] = NCI Yeast Anticancer Drug Screen. Data for the rad18 strain (AID 177); conditions: S. cerevisiae rad18 mutant growth inhibition, hits give high values
Procedure, shortened: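 Inhibition values reflect reduced yeast growth compared with vehicle-treated controls, using a strain engineered with a DNA damage repair defect.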

[10] = at 5.0 µM (retest, dose inferred, filed as 0.5)
[11] = at 50.0 µM (retest, dose inferred, filed as 5.0)

Measured: growth inhibition

CCC[CH2][Ge]([CH2]CCC)([CH2]CCC)[O]C(=O)C(OC)c1ccccc1 (stereo not drawn)
active: [1] 98% | [2]; at 100.0 µM 95% | [3]; at 50.0 µM 82.8% | [5]; at 50.0 µM 76% | [5]; at 100.0 µM 97% | [6]; at 100.0 µM 98% | [7]; at 100.0 µM 98% | [8]; at 50.0 µM 78% | [9]; at 33.0 µM 80% | [9]; at 100.0 µM 98%
inactive: [2]; at 1.2 µM -2% | [2]; at 3.7 µM -7% | [2]; at 11.0 µM -10% | [2]; at 33.0 µM 26% | [3]; [10] 59% | [3]; [11] 59% | [4]; [10] 18% | [4]; [11] 18% | [4]; at 50.0 µM 66.5% | [5]; at 1.2 µM -6% | [5]; at 3.7 µM -4% | [5]; [10] 10% | [5]; at 11.0 µM 12% | [5]; at 33.0 µM 54% | [5]; [11] 10% | [6]; at 1.2 µM -3% | [6]; at 3.7 µM -4% | [6]; at 11.0 µM 0% | [6]; at 33.0 µM 48% | [7]; at 1.2 µM -4% | [7]; at 3.7 µM -5% | [7]; at 11.0 µM -1% | [7]; at 33.0 µM 60% | [8]; [10] 39% | [8]; [11] 39% | [9]; at 1.2 µM 5% | [9]; at 3.7 µM 4% | [9]; at 11.0 µM 22%
